# Results filed as inconclusive are left out. Activity calls are given as the source filed them. Rule for the calls: active = hit-call score of the fitted dose curve at least 0.9, where 1 is the maximum; inconclusive = response in the unintended direction; inactive = score below 0.9.
# Assays:
# [1] = target: rat Neurotensin Receptor (NTS), Ntsr1 (gene 366274) (UniProt P20789); assay: NVS_GPCR_rNTS: NovaScreen (NVS) G Protein-Coupled Receptor Assay for rat Neurotensin Receptor (NTS) (AID 2283308)
# Procedure, shortened: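 Rat forebrain membranes; radioligand binding with competitive displacement, read by filter-based scintillation counting 1 h after dosing. Primary screen in duplicate at 25 uM; actives (e.g., 30% inhibition) rerun in concentration-response up to 50 uM, loss-of-signal versus DMSO.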
# [2] = target: rat Neurokinin-1 Receptor (NK1), Tacr1 (gene 24807) (UniProt P14600); assay: NVS_GPCR_rNK1: NovaScreen (NVS) G Protein-Coupled Receptor Assay for rat Neurokinin-1 Receptor (NK1) (AID 2283309)
# Procedure, shortened: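 Rat submaxillary gland membranes; radioligand displacement read by filter-based scintillation counting after 1 h. Primary screen in duplicate at 25 uM; actives retested in concentration series; loss of binding fitted versus DMSO.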
# [3] = target: mouse Cholecystokinin, CCK2 Receptor (CCKB), Cckbr (gene 12426) (UniProt P56481); assay: NVS_GPCR_mCKKBCentral: NovaScreen (NVS) G Protein-Coupled Receptor Assay for mouse Cholecystokinin, CCK2 Receptor (CCKB) (AID 2283293)
# Procedure, shortened: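 Radioligand displacement binding on mouse forebrain membranes, 2 h exposure, filter-based scintillation counting. Primary screen in duplicate at 25 uM; actives (e.g. ≥30% inhibition) retested in concentration-response up to 50 uM; loss of binding signal relative to DMSO.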
# [4] = target: guinea pig Serotonin, 5-Hydroxytryptamine Receptor 4 (5HT4), HTR4 (gene 100135548) (UniProt O70528); assay: NVS_GPCR_g5HT4: NovaScreen (NVS) G Protein-Coupled Receptor Assay for guinea pig Serotonin, 5-Hydroxytryptamine Receptor 4 (5HT4) (AID 2283294)
# Procedure, shortened: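 Guinea pig striatal membranes; radioligand competitive displacement, filtration and scintillation counting after 1 h. Primary screen in duplicate at 25 uM; actives then tested in concentration series; loss of binding signal fitted relative to DMSO.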
# [5] = test system: rat Adrenergic, Alpha 1B Receptor (Adra1B), gene 24173; assay: NVS_GPCR_rAdra1B: NovaScreen (NVS) G Protein-Coupled Receptor Assay for rat Adrenergic, Alpha 1B Receptor (Adra1B) (AID 2283297)
# Procedure, shortened: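 Rat liver membranes, radioligand displacement with filter-based scintillation detection, 1 h incubation. Primary screen in duplicate at 25 uM; actives retested in concentration series; activity relative to DMSO.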
# [6] = target: rat Adrenergic Receptor, Beta (Adrb), Non-selective Binding, Adrb1 (gene 24925) (UniProt P18090); assay: NVS_GPCR_rAdrb_NonSelective: NovaScreen (NVS) G Protein-Coupled Receptor Assay for rat Adrenergic Receptor, Beta (Adrb), Non-selective Binding (AID 2283298)
# Procedure, shortened: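 Non-selective beta-adrenergic radioligand binding in rat cortical membranes, 1 h incubation, filter-based scintillation read-out. Primary screen 25 uM in duplicate; hits retested in concentration-response up to 50 uM, DMSO baseline.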
# [7] = target: rat Adrenergic Receptor, Alpha 2 (Adra2), Non-selective Binding, Adra2a (gene 25083) (UniProt P22909); assay: NVS_GPCR_rAdra2_NonSelective: NovaScreen (NVS) G Protein-Coupled Receptor Assay for rat Adrenergic Receptor, Alpha 2 (Adra2), Non-selective Binding (AID 2283299)
# Procedure, shortened: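 Rat cortical membranes, radioligand competitive displacement read by filter-based scintillation counting 1.25 hours after dosing. Primary screen in duplicate at 25 uM; actives followed up in concentration series.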
# [8] = target: Metabotropic glutamate receptor 1 (Rattus norvegicus) (UniProt P23385); assay: NVS_GPCR_rmMGluR1: NovaScreen (NVS) G Protein-Coupled Receptor Assay for rat Glutamate Metabotropic Receptor 1 (MGluR1) (AID 2283305)
# Procedure, shortened: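 Rat cerebellum membrane preparation, radioligand displacement binding read by filter-based scintillation counting 1 hour after dosing. Initial duplicate single-point screen at 25 uM, then concentration-response up to 50 uM; loss of signal versus DMSO baseline scored.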
# Adra2b (gene 24174) = Adra2b (gene 24174) (UniProt P19328); assay: NVS_GPCR_rmAdra2B: NovaScreen (NVS) G Protein-Coupled Receptor Assay for hybird cells Adrenergic, Alpha 2B Receptor (Adra2B) (AID 2283306)
# Procedure, shortened: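 Radioligand filter-binding assay on membrane proteins from neuroglioma/blastoma hybrid cells (rodent), 1 h after dosing; scintillation counting, loss of signal vs DMSO. Primary screen in duplicate at 25 uM, actives then run in concentration series.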
# [9] = target: rat Somatostatin Receptor (SST), Sstr1 (gene 25033) (UniProt P28646); assay: NVS_GPCR_rSST: NovaScreen (NVS) G Protein-Coupled Receptor Assay for rat Somatostatin Receptor (SST) (AID 2283314)
# Procedure, shortened: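 Rat forebrain membranes; radioligand displacement read by filter-based scintillation counting 1 h after dosing. Primary screen in duplicate at 25 uM. Actives (e.g., 30% inhibition) were rerun as concentration-response to 50 uM max and fitted against DMSO.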
# [10] = target: rat Neurokinin-3 Receptor (NK3), Tacr3 (gene 24808) (UniProt P16177); assay: NVS_GPCR_rNK3: NovaScreen (NVS) G Protein-Coupled Receptor Assay for rat Neurokinin-3 Receptor (NK3) (AID 2283310)
# Procedure, shortened: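 Rat cortical membranes; radioligand binding with filtration and scintillation counting, 2 h after dosing. Primary screen in duplicate at 25 uM, then concentration-response up to 50 uM; loss of binding signal relative to DMSO.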
# [11] = target: rat Histamine Receptor (H3), Hrh3 (gene 85268) (UniProt Q9QYN8); assay: NVS_GPCR_rH3: NovaScreen (NVS) G Protein-Coupled Receptor Assay for rat Histamine Receptor (H3) (AID 2283303)
# Procedure, shortened: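 Rat forebrain membranes incubated 1 h with compound; radioligand displacement measured by filter-based scintillation counting. Single-concentration duplicates at 25 µM, then concentration-response up to 50 µM, relative to DMSO.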
# [12] = target: rat Opioid Receptor, Non-selective Sodium (Na+) Binding, Oprm1 (gene 25601) (UniProt P33535); assay: NVS_GPCR_rOpiate_NonSelectiveNa: NovaScreen (NVS) G Protein-Coupled Receptor Assay for rat Opioid Receptor, Non-selective Sodium (Na+) Binding (AID 2283311)
# Procedure, shortened: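 Rat forebrain membranes, radioligand displacement with filter scintillation counting, 1.5 h incubation. Screened in duplicate at 25 µM; hits then run in concentration-response up to 50 µM; loss of binding fitted versus DMSO.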
# [13] = target: human Neonicotinoid receptor (NNR), CHRNA2 (gene 1135) (UniProt Q15822); assay: NVS_LGIC_hNNR_NBungSens: NovaScreen (NVS) Ligand-Gated Ion Channel Assay for human Neonicotinoid receptor (NNR) (AID 2283313)
# Procedure, shortened: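 Radioligand displacement on human neuroblastoma membranes, 2 h, filter-based scintillation counting. Primary screen in duplicate at 25 uM; chemicals passing threshold (e.g. 30% inhibition) run singleton concentration-response to 50 uM; loss of binding fitted versus DMSO.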
# [14] = test system: guinea pig Atrionatriuretic Peptide Receptor A (ANPA), gene 100135578; assay: NVS_GPCR_gANPA: NovaScreen (NVS) G Protein-Coupled Receptor Assay for guinea pig Atrionatriuretic Peptide Receptor A (ANPA) (AID 2283291)
# Procedure, shortened: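 Radioligand binding to guinea pig cerebellar membranes was measured after 1 h by filter-based scintillation counting. Chemicals were tested in duplicate at 25 uM, with hits run in concentration-response to a maximum of 50 uM. Binding loss was fitted against DMSO.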
# [15] = target: guinea pig Bradykinin Receptor B2 (BK2), BDKRB2 (gene 100135486) (UniProt O70526); assay: NVS_GPCR_gBK2: NovaScreen (NVS) G Protein-Coupled Receptor Assay for guinea pig Bradykinin Receptor B2 (BK2) (AID 2283292)
# Procedure, shortened: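 Radioligand displacement on guinea pig ileum membranes for 1 h, read by filter-based scintillation counting; loss of signal relative to DMSO. Compounds were screened in duplicate at 25 uM, and those passing the threshold were retested in concentration-response up to 50 uM.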
# [16] = target: rat Corticotropin Releasing Factor Receptor (CRF), Crhr1 (gene 58959) (UniProt P35353); assay: NVS_GPCR_rCRF: NovaScreen (NVS) G Protein-Coupled Receptor Assay for rat Corticotropin Releasing Factor Receptor (CRF) (AID 2283300)
# Procedure, shortened: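 Rat cortical membranes used as receptor source in a radioligand competitive displacement binding assay; scintillation read 2 h after dosing. Primary screen run in duplicate at 25 uM; loss of signal versus DMSO baseline indicates binding.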
# [17] = target: rat Serotonin, 5-Hydroxytryptamine Receptor (5HT), Non-Selective Binding, Htr1a (gene 24473) (UniProt P19327); assay: NVS_GPCR_r5HT_NonSelective: NovaScreen (NVS) G Protein-Coupled Receptor Assay for rat Serotonin, 5-Hydroxytryptamine Receptor (5HT), Non-Selective Binding (AID 2283295)
# Procedure, shortened: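 Radioligand displacement on rat cortical membranes, 1 h incubation, filter-based scintillation counting. Primary duplicates at 25 uM, actives retested in concentration series; loss of signal fitted against DMSO as baseline.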
# [18] = target: rat Adrenergic, Alpha 1A Receptor (Adra1A), Adra1a (gene 29412) (UniProt P43140); assay: NVS_GPCR_rAdra1A: NovaScreen (NVS) G Protein-Coupled Receptor Assay for rat Adrenergic, Alpha 1A Receptor (Adra1A) (AID 2283296)
# Procedure, shortened: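 Rat cortical membranes pretreated with chlorethyl clonidine; competitive radioligand displacement, 1 h. Filter-based scintillation counting. Primary screen in duplicate at 25 uM, actives followed in concentration series.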
# [19] = target: rat Gamma-Aminobutyric Acid Type B Receptor (GABBR), Gabbr1 (gene 81657) (UniProt Q9Z0U4); assay: NVS_GPCR_rGABBR: NovaScreen (NVS) G Protein-Coupled Receptor Assay for rat Gamma-Aminobutyric Acid Type B Receptor (GABBR) (AID 2283301)
# Procedure, shortened: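 Radioligand displacement on rat cortical membranes, 1 h, filter-based scintillation counting. Primary screen at 25 uM in duplicate; compounds passing threshold re-tested in concentration-response up to 50 uM; loss of binding fitted against DMSO.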
# rat Somatostatin Receptor (SST), Sstr1 (gene 25033), sequence (P28646 whole entry, looked up): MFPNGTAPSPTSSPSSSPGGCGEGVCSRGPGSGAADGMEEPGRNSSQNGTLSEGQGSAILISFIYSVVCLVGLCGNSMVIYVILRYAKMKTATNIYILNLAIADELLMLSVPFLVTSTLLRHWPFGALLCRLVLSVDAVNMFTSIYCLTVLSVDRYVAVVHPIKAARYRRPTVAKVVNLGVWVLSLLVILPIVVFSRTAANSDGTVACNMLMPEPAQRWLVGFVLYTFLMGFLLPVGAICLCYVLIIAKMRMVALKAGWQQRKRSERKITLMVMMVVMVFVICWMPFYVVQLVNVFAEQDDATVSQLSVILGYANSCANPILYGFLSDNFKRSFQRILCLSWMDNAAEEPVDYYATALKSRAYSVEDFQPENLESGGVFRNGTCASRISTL
# guinea pig Serotonin, 5-Hydroxytryptamine Receptor 4 (5HT4), HTR4 (gene 100135548), sequence (O70528 whole entry, looked up): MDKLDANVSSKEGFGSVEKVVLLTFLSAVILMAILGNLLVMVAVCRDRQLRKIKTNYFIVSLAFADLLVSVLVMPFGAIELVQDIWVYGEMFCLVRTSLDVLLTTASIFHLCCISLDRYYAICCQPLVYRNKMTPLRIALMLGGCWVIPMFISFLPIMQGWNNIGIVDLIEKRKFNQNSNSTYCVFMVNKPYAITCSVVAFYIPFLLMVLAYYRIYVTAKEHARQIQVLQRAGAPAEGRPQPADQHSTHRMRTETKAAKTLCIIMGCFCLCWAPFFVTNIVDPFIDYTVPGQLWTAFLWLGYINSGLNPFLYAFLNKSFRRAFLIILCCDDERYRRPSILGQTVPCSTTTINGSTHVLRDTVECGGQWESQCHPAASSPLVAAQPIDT
# rat Adrenergic Receptor, Alpha 2 (Adra2), Non-selective Binding, Adra2a (gene 25083), sequence (P22909 whole entry, looked up): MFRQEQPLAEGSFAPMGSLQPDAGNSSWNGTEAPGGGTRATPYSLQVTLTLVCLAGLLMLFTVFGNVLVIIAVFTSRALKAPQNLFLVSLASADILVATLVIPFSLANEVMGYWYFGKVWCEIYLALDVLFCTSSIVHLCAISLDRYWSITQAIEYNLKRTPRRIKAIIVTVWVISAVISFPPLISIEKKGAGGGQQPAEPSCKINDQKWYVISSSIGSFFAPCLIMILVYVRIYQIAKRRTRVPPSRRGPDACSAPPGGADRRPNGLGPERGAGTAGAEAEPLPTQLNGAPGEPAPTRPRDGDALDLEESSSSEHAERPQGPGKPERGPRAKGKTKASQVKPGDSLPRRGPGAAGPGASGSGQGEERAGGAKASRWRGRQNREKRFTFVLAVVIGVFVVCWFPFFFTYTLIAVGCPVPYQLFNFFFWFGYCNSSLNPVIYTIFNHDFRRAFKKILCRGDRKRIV
# human Neonicotinoid receptor (NNR), CHRNA2 (gene 1135), sequence (Q15822 whole entry, looked up): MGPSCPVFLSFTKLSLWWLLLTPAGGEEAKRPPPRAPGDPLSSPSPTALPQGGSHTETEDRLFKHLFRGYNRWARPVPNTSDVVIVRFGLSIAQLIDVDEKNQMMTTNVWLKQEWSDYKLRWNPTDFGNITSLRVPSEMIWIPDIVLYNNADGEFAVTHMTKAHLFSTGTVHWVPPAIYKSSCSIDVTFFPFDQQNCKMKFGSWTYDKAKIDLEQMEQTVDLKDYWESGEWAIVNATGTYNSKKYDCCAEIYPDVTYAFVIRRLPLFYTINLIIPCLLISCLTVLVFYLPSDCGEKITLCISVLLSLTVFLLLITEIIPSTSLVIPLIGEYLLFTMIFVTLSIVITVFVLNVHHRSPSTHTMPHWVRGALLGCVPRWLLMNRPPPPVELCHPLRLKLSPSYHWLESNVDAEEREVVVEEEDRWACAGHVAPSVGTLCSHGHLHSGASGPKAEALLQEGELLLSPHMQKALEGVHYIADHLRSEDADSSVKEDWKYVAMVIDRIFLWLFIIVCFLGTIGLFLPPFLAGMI
# Adra2b (gene 24174), sequence (P19328 whole entry, looked up): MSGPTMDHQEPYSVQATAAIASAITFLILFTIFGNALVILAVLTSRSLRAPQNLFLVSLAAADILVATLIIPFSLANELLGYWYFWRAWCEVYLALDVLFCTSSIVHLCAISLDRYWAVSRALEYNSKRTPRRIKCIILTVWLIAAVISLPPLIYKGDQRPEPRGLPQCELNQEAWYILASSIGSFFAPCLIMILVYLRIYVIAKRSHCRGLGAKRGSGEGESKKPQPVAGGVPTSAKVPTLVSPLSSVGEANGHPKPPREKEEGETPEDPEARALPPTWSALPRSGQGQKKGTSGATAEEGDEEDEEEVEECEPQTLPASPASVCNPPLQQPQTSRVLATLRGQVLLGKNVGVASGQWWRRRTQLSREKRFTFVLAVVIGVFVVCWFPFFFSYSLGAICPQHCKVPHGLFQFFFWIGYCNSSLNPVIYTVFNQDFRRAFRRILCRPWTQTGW
# rat Corticotropin Releasing Factor Receptor (CRF), Crhr1 (gene 58959), sequence (P35353 whole entry, looked up): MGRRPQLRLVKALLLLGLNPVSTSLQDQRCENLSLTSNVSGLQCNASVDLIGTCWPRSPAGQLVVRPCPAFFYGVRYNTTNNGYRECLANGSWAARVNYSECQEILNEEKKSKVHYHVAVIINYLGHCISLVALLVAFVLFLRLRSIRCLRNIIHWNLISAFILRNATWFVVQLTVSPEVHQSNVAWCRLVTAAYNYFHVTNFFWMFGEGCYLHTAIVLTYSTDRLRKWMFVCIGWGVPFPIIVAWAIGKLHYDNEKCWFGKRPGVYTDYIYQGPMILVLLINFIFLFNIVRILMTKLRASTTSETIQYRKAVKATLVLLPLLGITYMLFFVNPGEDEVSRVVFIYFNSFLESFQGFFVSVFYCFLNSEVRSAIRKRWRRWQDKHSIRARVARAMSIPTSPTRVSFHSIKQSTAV
# rat Neurokinin-1 Receptor (NK1), Tacr1 (gene 24807), sequence (P14600 whole entry, looked up): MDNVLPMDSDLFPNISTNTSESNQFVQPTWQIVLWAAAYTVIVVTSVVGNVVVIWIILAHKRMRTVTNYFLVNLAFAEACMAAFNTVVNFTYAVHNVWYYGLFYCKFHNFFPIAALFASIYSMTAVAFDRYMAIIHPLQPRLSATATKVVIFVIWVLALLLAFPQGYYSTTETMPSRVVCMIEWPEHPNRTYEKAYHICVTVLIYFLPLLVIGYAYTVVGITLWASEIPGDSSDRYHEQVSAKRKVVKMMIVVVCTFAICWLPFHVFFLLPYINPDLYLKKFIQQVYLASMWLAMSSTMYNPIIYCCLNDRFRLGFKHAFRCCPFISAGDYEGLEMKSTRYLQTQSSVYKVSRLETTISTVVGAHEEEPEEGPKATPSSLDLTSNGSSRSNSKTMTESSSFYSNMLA
# rat Serotonin, 5-Hydroxytryptamine Receptor (5HT), Non-Selective Binding, Htr1a (gene 24473), sequence (P19327 whole entry, looked up): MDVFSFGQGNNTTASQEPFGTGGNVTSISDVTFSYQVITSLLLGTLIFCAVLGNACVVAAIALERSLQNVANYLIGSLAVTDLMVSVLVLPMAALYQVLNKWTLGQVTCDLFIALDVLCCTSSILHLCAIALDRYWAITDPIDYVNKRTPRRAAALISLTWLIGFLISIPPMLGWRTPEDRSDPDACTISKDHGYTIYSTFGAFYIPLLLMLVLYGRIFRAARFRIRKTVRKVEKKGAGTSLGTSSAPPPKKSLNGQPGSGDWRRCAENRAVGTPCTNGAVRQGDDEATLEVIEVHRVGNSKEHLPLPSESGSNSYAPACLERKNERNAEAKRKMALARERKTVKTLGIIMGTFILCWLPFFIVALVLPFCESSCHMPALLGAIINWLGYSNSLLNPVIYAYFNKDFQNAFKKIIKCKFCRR
# rat Opioid Receptor, Non-selective Sodium (Na+) Binding, Oprm1 (gene 25601), sequence (P33535 whole entry, looked up): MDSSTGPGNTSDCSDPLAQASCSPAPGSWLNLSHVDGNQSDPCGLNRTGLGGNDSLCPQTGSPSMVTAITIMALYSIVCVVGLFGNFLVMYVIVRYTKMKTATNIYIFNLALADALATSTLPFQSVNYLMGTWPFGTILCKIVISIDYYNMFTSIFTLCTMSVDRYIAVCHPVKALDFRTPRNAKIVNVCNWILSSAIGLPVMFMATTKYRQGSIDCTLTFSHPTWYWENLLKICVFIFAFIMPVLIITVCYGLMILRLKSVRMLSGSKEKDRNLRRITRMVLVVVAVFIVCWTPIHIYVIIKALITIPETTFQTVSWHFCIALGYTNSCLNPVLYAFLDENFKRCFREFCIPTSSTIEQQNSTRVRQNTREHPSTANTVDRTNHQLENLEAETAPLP
# rat Neurotensin Receptor (NTS), Ntsr1 (gene 366274), sequence (P20789 whole entry, looked up): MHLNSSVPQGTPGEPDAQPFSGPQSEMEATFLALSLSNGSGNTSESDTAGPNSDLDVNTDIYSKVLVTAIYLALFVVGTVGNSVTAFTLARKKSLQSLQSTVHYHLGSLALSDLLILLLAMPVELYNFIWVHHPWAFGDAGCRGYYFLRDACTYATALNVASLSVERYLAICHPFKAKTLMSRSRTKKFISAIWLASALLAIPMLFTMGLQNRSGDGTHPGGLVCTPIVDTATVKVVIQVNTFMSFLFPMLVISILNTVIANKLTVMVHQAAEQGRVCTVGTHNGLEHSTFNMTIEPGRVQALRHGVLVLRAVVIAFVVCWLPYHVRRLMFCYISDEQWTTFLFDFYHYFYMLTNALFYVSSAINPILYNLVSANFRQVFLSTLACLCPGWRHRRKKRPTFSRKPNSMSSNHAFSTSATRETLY
# mouse Cholecystokinin, CCK2 Receptor (CCKB), Cckbr (gene 12426), sequence (P56481 whole entry, looked up): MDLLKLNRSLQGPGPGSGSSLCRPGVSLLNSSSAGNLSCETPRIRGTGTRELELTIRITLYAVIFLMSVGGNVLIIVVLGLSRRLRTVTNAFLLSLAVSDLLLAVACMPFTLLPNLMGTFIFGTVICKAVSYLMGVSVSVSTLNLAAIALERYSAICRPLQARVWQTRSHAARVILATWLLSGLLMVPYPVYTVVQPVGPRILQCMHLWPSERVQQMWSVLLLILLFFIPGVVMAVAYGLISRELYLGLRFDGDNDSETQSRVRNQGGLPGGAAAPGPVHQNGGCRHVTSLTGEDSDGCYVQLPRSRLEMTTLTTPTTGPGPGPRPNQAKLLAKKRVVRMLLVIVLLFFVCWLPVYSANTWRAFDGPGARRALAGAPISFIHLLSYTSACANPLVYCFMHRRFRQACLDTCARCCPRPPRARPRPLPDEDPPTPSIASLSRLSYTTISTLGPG
compound,measurement,setting,value
CCOP(=O)(OCC)Oc1cc(C)nc(C(C)C)n1,outcome,[1],inactive
same,outcome,[2],inactive
CC[C@H](C)[C@H]1O[C@]2(C=C[C@@H]1C)C[C@@H]1C[C@@H](C/C=C(\C)[C@@H](O[C@H]3C[C@H](OC)[C@@H](O[C@H]4C[C@H](OC)[C@@H](NC)[C@H](C)O4)[C@H](C)O3)[C@@H](C)/C=C/C=C3\CO[C@@H]4[C@H](O)C(C)=C[C@@H](C(=O)O1)[C@]34O)O2,AC50,[3],15.4 µM (active)
same,AC50,[4],21.4 µM (active)
same,AC50,[5],33.1 µM (active)
same,outcome,[6],inactive
same,AC50,[7],11.5 µM (active)
same,AC50,[8],12.7 µM (active)
same,AC50,Adra2b (gene 24174),34.8 µM (active)
same,AC50,[2],30.6 µM (active)
same,AC50,[9],2.49 µM (active)
CN(C)C(=O)Nc1cccc(C(F)(F)F)c1,outcome,[10],inactive
CCOP(=S)(Oc1cnc(C(C)(C)C)nc1)OC(C)C (configuration not stated),outcome,[7],inactive
N#CSCSC#N,AC50,[11],9.77 µM (active)
same,outcome,[9],inactive
CNC(=O)ON=C(C)SC,AC50,[2],44.1 µM (active)
CCCSP(=O)(OCC)SCCC,outcome,[12],inactive
CC(=NC#N)N(C)Cc1ccc(Cl)nc1,AC50,[13],4.61 µM (active)
CCOP(=S)(OCC)Oc1ccc2c(C)c(Cl)c(=O)oc2c1,outcome,[14],inactive
COP(=O)(OC)OC(Br)C(Cl)(Cl)Br (configuration not stated),AC50,[11],5.79 µM (active)
CC(C)[C@H](C(=O)O[C@H](C#N)c1cccc(Oc2ccccc2)c1)c1ccc(Cl)cc1,outcome,[4],inactive
same,outcome,[7],inactive
S=C1NCCN1,outcome,[15],inactive
same,outcome,[7],inactive
same,outcome,[1],inactive
same,outcome,[13],inactive
C=C(C)[C@H]1Cc2c(ccc3c2O[C@@H]2COc4cc(OC)c(OC)cc4[C@@H]2C3=O)O1,outcome,[1],inactive
CSc1nnc(C(C)(C)C)c(=O)n1N,outcome,[13],inactive
Nc1c(Cl)cc([N+](=O)[O-])cc1Cl,outcome,[16],inactive
CCCOCC(=Nc1ccc(Cl)cc1C(F)(F)F)n1ccnc1,outcome,[4],inactive
same,outcome,[2],inactive
same,outcome,[10],inactive
CC1=NNC(=O)N(/N=C/c2cccnc2)C1,outcome,[1],inactive
CCOP(=S)(OCC)Oc1cc(C)nc(C(C)C)n1,outcome,[1],inactive
CSc1nc(NC(C)C)nc(NC(C)C)n1,outcome,[4],inactive
CCOP(=O)(NC(C)C)Oc1ccc(SC)c(C)c1 (configuration not stated),outcome,[10],inactive
FC(F)C(F)(F)OCC(Cn1cncn1)c1ccc(Cl)cc1Cl (configuration not stated),AC50,[3],10.3 µM (active)
same,outcome,[6],inactive
same,outcome,[2],inactive
CCc1cccc(C)c1N(C(=O)CCl)C(C)COC (configuration not stated),AC50,[12],12.4 µM (active)
CCC(=O)Nc1ccc(Cl)c(Cl)c1,AC50,[4],9.91 µM (active)
same,AC50,[17],34.6 µM (active)
same,outcome,Adra2b (gene 24174),inactive
CSC1=N[C@@](C)(c2ccccc2)C(=O)N1Nc1ccccc1,outcome,[18],inactive
same,outcome,[2],inactive
Cc1cc(C2CC2)nc(Nc2ccccc2)n1,outcome,[16],inactive
same,outcome,[19],inactive
COc1ccc(C(=CC(=O)N2CCOCC2)c2ccc(Cl)cc2)cc1OC,AC50,Adra2b (gene 24174),11.7 µM (active)
same,outcome,[2],inactive
same,outcome,[12],inactive
C[N+]1(C)CCCCC1,AC50,[13],11.2 µM (active)
C[Si](Cn1cncn1)(c1ccc(F)cc1)c1ccc(F)cc1,AC50,[18],16.9 µM (active)
same,AC50,[5],19.1 µM (active)
same,AC50,Adra2b (gene 24174),25 µM (active)
same,outcome,[2],inactive
same,outcome,[10],inactive
C#CCC1=C(C)C(OC(=O)C2C(C=C(C)C)C2(C)C)CC1=O (configuration not stated),outcome,[14],inactive
CC(C)=CC1C(C(=O)OCN2C(=O)C3=C(CCCC3)C2=O)C1(C)C (configuration not stated),outcome,[16],inactive
same,outcome,[9],inactive
CCc1cccc(CC)c1N(COC)C(=O)CCl,outcome,[14],inactive
CCOC(=O)COc1cc(-c2nn(C)c(OC(F)F)c2Cl)c(F)cc1Cl,outcome,[17],inactive
COc1cc(OC)nc(Sc2cccc(Cl)c2C(=O)O)n1,outcome,[17],inactive
CCCCSP(=O)(SCCCC)SCCCC,outcome,[3],inactive
same,outcome,[1],inactive
COP(=O)(NC(C)=O)SC (configuration not stated),outcome,[19],inactive
CCOP(=S)(OCC)Oc1ccc([N+](=O)[O-])cc1,outcome,[12],inactive
C#CC(C)(C)NC(=O)c1cc(Cl)cc(Cl)c1,outcome,[16],inactive
